# According to PubChem BioAssay (NCATS):
# Several values for one entry are separate records, joined by “and”; a condition that tells them apart may be missing. Identical values can stand only once. Inconclusive results are not listed. A call without a number means that no potency is given here. Some compounds were tested as several samples or in several runs, with calls that do not always agree. Activity calls are given as the source filed them. Unless noted, calls come from the whole dose curve; as a rule, active = well fitted curve in the direction sought with a large enough effect; inconclusive = small, poorly fitted or top-dose-only effect, or another doubt; inactive = no such curve, though single readings can be large; an effect the other way counts as inactive or inconclusive.
# Columns and labels:
# [1] = target: Voltage-gated inwardly rectifying potassium channel KCNH2 (Homo sapiens) (UniProt Q12809); assay: qHTS Assay for Small Molecule Inhibitors of the Human hERG Channel Activity (AID 588834);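 note: lower thallium flux fluorescence means stronger hERG block; nearly all actives have a fitted effect of over 50% in size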; note: potency is the fitted concentration of half-maximal effect
# Summary of the method: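 Cells were infected with hERG-BacMam virus for 4 hrs at room temperature, grown overnight, then seeded at 2000/well. After dye loading and roughly 10 min compound treatment, thallium influx was triggered and fluorescence recorded.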
# [2] = target: Luciferin 4-monooxygenase (Photinus pyralis) (UniProt P08659); assay: Biochemical firefly luciferase enzyme assay for NPC (AID 624030); note: nearly all actives have a fitted effect of over 70% in size; note: potency is the fitted concentration of half-maximal effect
# Summary of the method: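 Direct inhibition of firefly luciferase enzyme (10 nM final, 50 mM Tris Acetate) assessed by luminescence within 5 minutes. Percent activity scaled between DMSO and PTC124 positive control, with concentration-effect curves classified by fit quality and response.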
# [3] = S16 Schwann cell PMP22 intronic element firefly luciferase assay (AID 624032); note: series mostly up to about 58 µM; nearly all actives have a fitted effect of over 30% in size
# Summary of the method: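 Luciferase reporter of PMP22 intronic-element expression in stably transfected S16 rat Schwann cells, read by ONE-Glo luminescence after 24 h compound exposure at 37 C. Activity scaled between DMSO (0%) and positive-control PTC124; concentration-effect curves quality-classified.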
# [4] = target: Glutaminase kidney isoform, mitochondrial (Homo sapiens) (UniProt O94925); assay: qHTS for Inhibitors of Glutaminase (GLS): LOPAC Validation (AID 624146);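 note: glutamate product detected by oxidase and peroxidase coupled Amplex red fluorescence gain; series mostly up to about 46 µM; nearly all actives have a fitted effect of over 60% in size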
# Summary of the method: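 Enzyme dispensed in phosphate buffer (45 mM, pH 8.2, 0.02% Tween-20), compounds pinned in, then 1 mM L-glutamine solution and the glutamate oxidase–HRP–Amplex Red mix added; fluorescence read immediately and again after 30 min at room temperature.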
# [5] = S16 Schwann cell viability assay (CellTiter-Glo assay) (AID 624031);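 note: native untransfected S16 rat Schwann cells; series mostly up to about 58 µM; nearly all actives have a fitted effect of over 70% in size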
# Summary of the method: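 Counter-screen for cytotoxicity: parental S16 rat Schwann cells lacking the PMP22 reporters, treated 24 h with compound, viability from cellular ATP by CellTiter-Glo luminescence, normalized to DMSO (0%) and no-cell wells.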
# [6] = S16 Schwann cell PMP22 intronic element beta-lactamase assay (AID 624044; calls by dose curve; note: nearly all actives have a fitted effect of over 15% in size; note: potency is the fitted concentration of half-maximal effect)
# Summary of the method: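 Beta-lactamase reporter under a PMP22 intronic regulatory element in stable S16 rat Schwann cells; 24 h compound exposure. 460 nm blue signal normalized between DMSO (0%) and potassium clavulanate, with 535 nm FRET tracking viability; curves classed by r2 and response.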
# Chain of Glutaminase kidney isoform, mitochondrial (Homo sapiens) (O94925 whole entry, looked up, canonical isoform): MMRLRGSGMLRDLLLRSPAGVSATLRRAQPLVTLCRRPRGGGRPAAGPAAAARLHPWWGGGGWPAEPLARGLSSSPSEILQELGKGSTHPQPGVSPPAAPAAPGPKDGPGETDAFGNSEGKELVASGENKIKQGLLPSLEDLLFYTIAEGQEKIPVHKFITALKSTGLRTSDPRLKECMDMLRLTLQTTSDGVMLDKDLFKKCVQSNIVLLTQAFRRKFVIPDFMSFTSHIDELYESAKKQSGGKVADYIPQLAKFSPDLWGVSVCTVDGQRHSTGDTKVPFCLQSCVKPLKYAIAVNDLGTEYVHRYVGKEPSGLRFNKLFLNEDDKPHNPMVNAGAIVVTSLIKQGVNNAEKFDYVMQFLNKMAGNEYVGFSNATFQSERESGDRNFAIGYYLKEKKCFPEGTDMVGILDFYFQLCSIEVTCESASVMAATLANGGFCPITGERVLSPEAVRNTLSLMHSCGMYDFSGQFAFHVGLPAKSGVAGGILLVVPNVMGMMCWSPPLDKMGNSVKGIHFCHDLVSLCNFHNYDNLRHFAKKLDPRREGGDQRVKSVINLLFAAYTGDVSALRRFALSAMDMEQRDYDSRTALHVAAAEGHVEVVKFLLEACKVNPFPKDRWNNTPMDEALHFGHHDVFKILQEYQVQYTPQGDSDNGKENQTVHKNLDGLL
# Chain of Luciferin 4-monooxygenase (Photinus pyralis) (P08659 whole entry, looked up): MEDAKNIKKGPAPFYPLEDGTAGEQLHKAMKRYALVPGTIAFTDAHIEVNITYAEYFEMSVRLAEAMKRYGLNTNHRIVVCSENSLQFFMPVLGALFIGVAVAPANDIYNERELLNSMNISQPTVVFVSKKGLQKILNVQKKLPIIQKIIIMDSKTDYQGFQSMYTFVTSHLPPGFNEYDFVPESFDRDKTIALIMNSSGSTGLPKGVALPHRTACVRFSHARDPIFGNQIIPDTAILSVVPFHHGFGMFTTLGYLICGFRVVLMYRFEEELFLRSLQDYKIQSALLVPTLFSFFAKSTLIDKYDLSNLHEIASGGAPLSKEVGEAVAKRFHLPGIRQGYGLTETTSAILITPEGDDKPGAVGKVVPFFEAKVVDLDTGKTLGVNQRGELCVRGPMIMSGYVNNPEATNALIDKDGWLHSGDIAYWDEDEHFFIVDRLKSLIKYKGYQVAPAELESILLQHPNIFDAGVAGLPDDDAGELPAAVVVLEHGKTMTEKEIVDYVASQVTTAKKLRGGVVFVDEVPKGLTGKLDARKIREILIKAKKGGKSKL
# Chain of Voltage-gated inwardly rectifying potassium channel KCNH2 (Homo sapiens) (Q12809 whole entry, looked up): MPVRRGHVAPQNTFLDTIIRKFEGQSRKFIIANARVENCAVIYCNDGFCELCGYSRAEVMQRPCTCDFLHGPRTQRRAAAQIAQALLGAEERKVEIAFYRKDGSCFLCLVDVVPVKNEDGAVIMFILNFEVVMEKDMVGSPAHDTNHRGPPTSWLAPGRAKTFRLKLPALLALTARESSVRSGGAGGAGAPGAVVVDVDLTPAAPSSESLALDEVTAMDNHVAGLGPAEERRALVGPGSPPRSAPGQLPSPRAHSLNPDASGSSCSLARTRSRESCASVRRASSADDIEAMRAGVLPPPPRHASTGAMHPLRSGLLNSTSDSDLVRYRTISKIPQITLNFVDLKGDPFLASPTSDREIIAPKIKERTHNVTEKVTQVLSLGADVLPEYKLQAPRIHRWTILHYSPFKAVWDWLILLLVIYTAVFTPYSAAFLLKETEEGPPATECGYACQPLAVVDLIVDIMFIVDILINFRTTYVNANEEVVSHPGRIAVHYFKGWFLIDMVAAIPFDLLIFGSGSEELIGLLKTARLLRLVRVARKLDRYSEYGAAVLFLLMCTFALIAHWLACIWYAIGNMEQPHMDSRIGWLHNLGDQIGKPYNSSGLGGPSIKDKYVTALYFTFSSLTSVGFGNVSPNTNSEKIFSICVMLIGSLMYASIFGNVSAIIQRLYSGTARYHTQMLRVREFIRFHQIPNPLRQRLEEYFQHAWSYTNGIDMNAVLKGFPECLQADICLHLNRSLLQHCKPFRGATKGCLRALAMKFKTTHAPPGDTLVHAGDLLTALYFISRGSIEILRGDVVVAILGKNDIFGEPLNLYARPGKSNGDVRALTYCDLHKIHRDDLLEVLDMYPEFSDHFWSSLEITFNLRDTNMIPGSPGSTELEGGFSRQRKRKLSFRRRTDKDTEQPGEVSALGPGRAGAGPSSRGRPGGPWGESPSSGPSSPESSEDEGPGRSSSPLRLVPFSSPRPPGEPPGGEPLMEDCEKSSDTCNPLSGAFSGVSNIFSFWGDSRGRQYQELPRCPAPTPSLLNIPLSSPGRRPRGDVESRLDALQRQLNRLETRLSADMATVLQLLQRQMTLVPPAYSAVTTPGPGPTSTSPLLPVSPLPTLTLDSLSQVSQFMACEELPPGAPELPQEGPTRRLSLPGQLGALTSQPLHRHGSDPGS
SMILES,Potency [1],Potency [2],Potency [3],Potency [4],Potency [5],Potency [6]
NC(=O)OCC(COC(N)=O)c1ccccc1,inactive,inactive,inactive,inactive,,
CC(C)NCC(O)COc1ccc(CCOCC2CC2)cc1 (stereo not drawn),inactive,inactive,inactive,inactive,,
CC[N+](CC)(CC)CCOc1cccc(OCC[N+](CC)(CC)CC)c1OCC[N+](CC)(CC)CC,inactive,inactive,inactive,inactive,inactive,
Nc1nc2c(ncn2COC(CO)CO)c(=O)[nH]1,inactive,inactive,inactive,inactive,,
NC12CC3CC(CC(C3)C1)C2,inactive,inactive,,inactive,inactive,
COc1nc(C)nc(Cl)c1NC1=NCCN1,inactive,inactive,inactive,inactive,,
Cc1ccc(C(=O)Nc2ccc(S(=O)(=O)O)c3cc(S(=O)(=O)O)cc(S(=O)(=O)O)c23)cc1NC(=O)c1cccc(NC(=O)Nc2cccc(C(=O)Nc3cc(C(=O)Nc4ccc(S(=O)(=O)O)c5cc(S(=O)(=O)O)cc(S(=O)(=O)O)c45)ccc3C)c2)c1,inactive,11.4 µM (active),inactive,,inactive,
COC(=O)Nc1nc2ccc(C(=O)c3cccs3)cc2[nH]1,inactive,inactive,inactive,inactive,inactive,2.24 µM (active)
NCCc1cnc[nH]1,inactive,inactive,inactive,,inactive,inactive
CC(=O)OCC(CCn1cnc2cnc(N)nc21)COC(C)=O,inactive,inactive,inactive,,,
CS(=O)(=O)CCNCc1ccc(-c2ccc3ncnc(Nc4ccc(OCc5cccc(F)c5)c(Cl)c4)c3c2)o1,inactive,inactive,inactive,,,inactive
Clc1ccc2nsnc2c1NC1=NCCN1,inactive,inactive,inactive,inactive,,
CC(CCc1ccc(O)cc1)NCCc1ccc(O)c(O)c1 (stereo not drawn),inactive and 3.55 µM (active),inactive,inactive,,inactive,inactive
C[C@H]1c2cccc(O)c2C(O)=C2C(=O)[C@]3(O)C(O)=C(C(N)=O)C(=O)[C@@H](N(C)C)[C@@H]3[C@@H](O)[C@@H]21,inactive,,,,,
O=C1N(c2ccccc2)c2ccccc2C1(Cc1ccncc1)Cc1ccncc1,inactive,inactive,inactive,inactive,inactive,inactive
O=C(c1ccc(F)cc1)C1CCN(CCn2c(=O)[nH]c3ccccc3c2=O)CC1,3.55 µM (active) and 562 nM (active),inactive,inactive,inactive,inactive,inactive
